The text below walks through data of PubChem BioAssay (NCI).

SMILES strings stand for the structures. Compounds without any hit were thinned out: in the full panel of roughly 83,000, 20% have a hit.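 The endpoint reported here, percent growth, reads 100 for growth as untreated, 0 for no net growth and -100 for all cells dead.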 A number with no mark means an inactive call. The source made the active and inactive calls. Rule for the calls: active = growth percent below 10; inactive = the rest.

Among the test systems are NCI-H23 lung; NCI-H322M lung; HOP-62 NSCLC; NCI-H460 lung; HOP-92 NSCLC; NCI-H522 lung; A549/ATCC NSCLC; 786-0 renal; COLO 205 colon; DU-145 prostate; K-562 leukemia; MALME-3M melanoma; MDA-MB-231 breast; RXF 393 renal; SF-268 CNS; SF-295 CNS; SF-539 CNS; UACC-257 melanoma; M14 melanoma; HCT-15 colon.
Common to all, as to assay: NCI-60 one-dose screen, 48 h (100 = growth as untreated, 0 = no growth, -100 = all killed)
Settings in all cases: 10 µM unless noted

Regarding `O=C(Nc1ccc(F)c(Cl)c1)Nc1ccc(Cl)c(Cl)c1`, the growth is 86.1% with NCI-H23 lung; 102% in the test with NCI-H322M lung; 74.2% in the test on HOP-62 NSCLC; 76.9% in the test with NCI-H460 lung; 65.1% with HOP-92 NSCLC; 66.4% in the test on NCI-H522 lung. Further, the growth with A549/ATCC NSCLC was 71.8%; in the test with 786-0 renal, 87.2%; in the test with COLO 205 colon it was 89%; in the test with DU-145 prostate, 88.4%; with K-562 leukemia, 15.4%; with MALME-3M melanoma, 57.5%. The growth is 76% in the test on MDA-MB-231 breast; 72.8% with RXF 393 renal; 88.1% in the test on SF-268 CNS; 36.6% in the test on SF-295 CNS; 80.3% in the test on SF-539 CNS; 84.1% with UACC-257 melanoma. Also, the growth was 53.6% in the test on M14 melanoma and 53.1% in the test on HCT-15 colon.
As to `CCn1c(Cc2ccccc2Nc2c(Cl)cccc2Cl)nnc1SCC(=O)NN1C(=O)/C(=C/c2cccc(OC)c2OC)SC1=S`, the growth with NCI-H23 lung was 98.4%; in the test on NCI-H322M lung, 99%; in the test with HOP-62 NSCLC, 98.6%; in the test with NCI-H460 lung, 103%; in the test on HOP-92 NSCLC it was 96.9%; in the test on NCI-H522 lung, 86.8%. The growth with A549/ATCC NSCLC was 96.3%; in the test on 786-0 renal, 104%; in the test on COLO 205 colon, 112%; in the test with DU-145 prostate, 105%; in the test with K-562 leukemia, 89.7%; in the test on MALME-3M melanoma, 97.1%. The growth in the test with MDA-MB-231 breast was 102%; with RXF 393 renal, 112%; in the test with SF-268 CNS it was 96.1%; in the test with SF-295 CNS, 95%; with SF-539 CNS, 101%; in the test with UACC-257 melanoma it was 101%. In addition, the growth in the test with M14 melanoma is 103%; in the test with HCT-15 colon, 99.8%.
As to `COc1ccc(-c2cc(=O)c3c(OC)c4ccoc4c(/C=C/C=O)c3o2)cc1`, the growth in the test on NCI-H23 lung was 40.5%; in the test with NCI-H322M lung, 51.2%; in the test on HOP-62 NSCLC, 15.5%; in the test with NCI-H460 lung, 64.8%; with HOP-92 NSCLC, 72.4%; in the test on NCI-H522 lung it was 88.3%. The growth in the test on A549/ATCC NSCLC is 90.7%; in the test on 786-0 renal, 82.8%; with COLO 205 colon, 99%; in the test with DU-145 prostate it was 24.8%; with K-562 leukemia it was 12.2%; in the test on MALME-3M melanoma, 24.8%. Also, the growth with MDA-MB-231 breast is 53.6%; in the test with RXF 393 renal, 48.5%; in the test with SF-268 CNS it was 36.2%; in the test with SF-295 CNS, 31.7%; in the test on SF-539 CNS, 14.8%; in the test with UACC-257 melanoma, 108%. Also, the figures for the growth in the test with M14 melanoma and in the test on HCT-15 colon were 28.4% and -54.1% (active), respectively.
For `CC1=C(C(=O)OCC2CCN(C(=O)OC(C)(C)C)CC2)[C@@H](c2cccc(C#N)c2)C2=C(CC(C)(C)CC2=O)N1`, the growth in the test with NCI-H23 lung was 53.3%; in the test with NCI-H322M lung, 57.1%; in the test with HOP-62 NSCLC it was 65.8%; in the test with NCI-H460 lung, 8.58% (active); in the test on HOP-92 NSCLC, 79.9%; in the test with NCI-H522 lung it was 29.6%. Besides, the growth with A549/ATCC NSCLC was 35.5%; in the test on 786-0 renal, 41.5%; with COLO 205 colon it was 38.6%; in the test with DU-145 prostate, 38.5%; in the test with K-562 leukemia it was 25.5%; in the test with MALME-3M melanoma it was 48.5%. Further, the growth was 61.1% in the test on MDA-MB-231 breast; 71% with RXF 393 renal; 50.5% in the test with SF-268 CNS; 27.5% with SF-295 CNS; 41.7% in the test on SF-539 CNS; 61.4% in the test on UACC-257 melanoma. Further, the growth was 35.7% with M14 melanoma and 19.5% in the test on HCT-15 colon.
`CN1C(=O)N(C)C2Nn3c(s/c(=C\c4ccc(Cl)cc4Cl)c3=O)=NC21` (stereo not given): the growth is 61.8% with NCI-H23 lung; 78.7% in the test with NCI-H322M lung; 73.2% in the test with HOP-62 NSCLC; 30.8% in the test with NCI-H460 lung; 89.5% in the test with HOP-92 NSCLC; 55.3% in the test with NCI-H522 lung. In addition, the growth in the test on A549/ATCC NSCLC was 51.4%; with 786-0 renal, 68.5%; in the test with COLO 205 colon, 22%; in the test on DU-145 prostate it was 30.3%; with K-562 leukemia, 19.5%; with MALME-3M melanoma, 72.5%. The growth in the test with MDA-MB-231 breast was 55.9%; in the test on RXF 393 renal, 39.7%; with SF-268 CNS it was 61.1%; in the test on SF-295 CNS, 32.4%; in the test with SF-539 CNS, 36%; in the test with UACC-257 melanoma it was 84.5%. For the same molecule, the growth in the test with M14 melanoma was 21%; with HCT-15 colon, 43.8%.
As for `CCOC(=O)C1(Cc2ccccc2)CCN(Cc2cccc(OC)c2O)CC1`, the growth with NCI-H23 lung is 18.3%; in the test on NCI-H322M lung it was 20.3%; with HOP-62 NSCLC, 12.9%; with NCI-H460 lung it was -13% (active); with HOP-92 NSCLC it was 30.6%; in the test with NCI-H522 lung, 17.1%. For the same molecule, the growth in the test on A549/ATCC NSCLC was 2.47% (active); in the test on 786-0 renal, 6.33% (active); in the test on COLO 205 colon, 10.2%; with DU-145 prostate, 10.8%; in the test with K-562 leukemia it was 8.73% (active); in the test on MALME-3M melanoma it was 12%. For the same molecule, the growth is 22.1% in the test with MDA-MB-231 breast; -13.9% (active) in the test with RXF 393 renal; 5.65% (active) in the test with SF-268 CNS; -22.2% (active) in the test with SF-295 CNS; 5.93% (active) with SF-539 CNS; -4.96% (active) in the test with UACC-257 melanoma. In addition, the values for the growth with M14 melanoma and in the test with HCT-15 colon were 2.78% (active) and 24%, respectively.
As for `CCOC(=O)C1=C(C)c2ccc(OC)c(OC)c2C1`, the growth in the test with NCI-H23 lung was 91.8%; in the test with NCI-H322M lung, 99.2%; in the test with HOP-62 NSCLC, 88.5%; with NCI-H460 lung it was 118%; with HOP-92 NSCLC, 79.2%; with NCI-H522 lung, 78.6%. In addition, the growth in the test with A549/ATCC NSCLC is 87%; in the test on 786-0 renal it was 81.4%; with COLO 205 colon, 113%; with DU-145 prostate, 115%; in the test on K-562 leukemia, 102%; with MALME-3M melanoma it was 123%. For the same molecule, the growth in the test with MDA-MB-231 breast is 117%; with RXF 393 renal it was 93.8%; with SF-268 CNS, 108%; in the test on SF-295 CNS, 99.5%; in the test on SF-539 CNS, 91.9%; in the test with UACC-257 melanoma it was 98.4%. The growth in the test with M14 melanoma is 126%; in the test with HCT-15 colon, 97.3%.
